Only some compounds are listed: those with a hit (about 2.6% of all), similar ones and a draw of the others.
AI-2 QS modul: modulates the Vibrio harveyi AI-2 quorum sensing system. activity change, % at 7.5 µM. Vibrio harveyi JMH597 AI-2 luminescence/OD600 ratio, 9 h; stronger effect = lower value; strain lacks LuxN and CqsS sensors; 0 = neutral-control median. AID 2094. 300,000 tested, 0.4% active; in the data active means activity change below about -75%, passing the limit was not always enough; inconclusive means no clear call, values can overlap the other calls;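 further: luminescence divided by OD600 gain over 9 h not by final OD600 alone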
PABP FP inh: PABP-poly(A) binding inhibition; P11940; PABP-poly(A) RNA binding, fluorescence polarization; calls only at 35 µM; 290,000 tested, 1% active;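 further: calls also rest on retests at 20 µM and on dose response follow-up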
PABP1 MLLE inh: blocks PAM2 peptide binding to the PABP1 MLLE domain; 360,000 tested, 0.36% active; inhibition, % at 20 µM; P11940; GST-MLLE / FITC-PAM2 fluorescence polarization; in the data active means inhibition above about 35%, passing the limit was not always enough;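 further: plate controls were DMSO wells with GST-MLLE for no effect and wells lacking GST-MLLE protein for full effect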
ABCB6 inh 2: human ABCB6 transporter inhibition | Q9NP58 | K562-ABCB6 porphyrin accumulation, flow cytometry, 1 h; stronger effect = lower value | fluorescence ratio to DMSO, % at 10 µM | 360,000 tested, 0.19% active | AID 602162;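 active means fluorescence ratio to DMSO below 75%, the collection mean minus 3 SD; inconclusive means too few cells collected in the well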;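 further: signal is porphyrin accumulated inside mitochondria; 100% equals median channel fluorescence of DMSO control wells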
eIF4H FP inh: inhibitors of RNA binding by human eIF4H; inhibition, % at 35 µM; eIF4H fluorescence polarization binding assay; AID 2012; 290,000 tested, 0.94% active;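 further: calls also rest on retests at 20 µM and on dose response follow-up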
PHOSPHO1 inh: blocks human PHOSPHO1 phosphatase activity. AID 1565. 290,000 tested, 1.1% active. recombinant PHOSPHO1, absorbance phosphatase assay. inhibition, % at 13.3 µM. Q8TCT1; in the data active means inhibition above about 60%
Target sequence (Q8TCT1 whole entry, looked up): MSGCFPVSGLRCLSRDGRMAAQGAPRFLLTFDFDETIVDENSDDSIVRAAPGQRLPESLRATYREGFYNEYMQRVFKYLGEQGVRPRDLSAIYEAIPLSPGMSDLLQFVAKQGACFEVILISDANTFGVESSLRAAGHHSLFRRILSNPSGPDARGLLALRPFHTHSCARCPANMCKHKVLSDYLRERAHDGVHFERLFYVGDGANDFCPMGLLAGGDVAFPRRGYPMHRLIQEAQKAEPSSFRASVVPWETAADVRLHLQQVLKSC
Active calls of the source: *; i = inactive; ? = inconclusive; · = no result shown; + = active, no number. Unless noted, how the calls were made is not given here.

SMILES	AI-2 QS modul	PABP FP inh	PABP1 MLLE inh	ABCB6 inh 2	eIF4H FP inh	PHOSPHO1 inh
CCN(CC)C(=O)CC(c1cc(OC)c(OC)c(OC)c1)c1c(OC)cc(OC)c2c(-c3ccccc3)cc(=O)oc12 (stereo not given)	17	+	-3	100	103*	22
CC(C)n1c(=S)[nH]c2scc(-c3cccs3)c2c1=O	41	?	3	97	50	-112
CC(C)(C)OC(=O)N[C@@H](C(=O)OC(C)(C)C)c1ccccc1	·	·	3	92	·	·
O=C(CC[C@H]1O[C@@H](n2cnc3c(NC(=O)c4ccccc4)ncnc32)[C@H](O)[C@@H]1O)NCc1ccc(OC(F)(F)F)cc1	·	·	21	97	·	·
COC(=O)[C@]12CCCCC=C1N(Cc1ccco1)C(=O)[C@H](CC(=O)NCc1cccc3ccccc13)C2	·	·	·	92	·	·
Cc1c(NC(=S)Nc2cccc(Cl)c2)c(=O)n(-c2ccccc2)n1C	14	i	16	96	+	8
O=C(CC1C(=O)NCCN1Cc1ccc(F)cc1)NC1CCCCCCC1 (stereo not given)	4	i	-8	98	27	65*
CC(=O)C(Sc1ccc2nnc(-c3ccc(F)cc3)n2n1)C(C)=O	-6	i	30	75	-4	89*
COC(=O)CCC(=O)Nc1ccc(NC(=O)CCC(=O)OC)cc1	-7	i	-3	99	-8	-13
CCc1cc(C(=O)c2ccc(OC)cc2)c(N)s1	-7	i	28	102	-3	2
CNc1oc(-c2ccccc2)nc1C#N	15	i	17	101	-8	-36
O=S1(=O)CC(N2CCN(CCO)CC2)CN1Cc1cn(Cc2ccccc2C(F)(F)F)nn1 (stereo not given)	·	·	2	100	·	·
O=c1/c(=C/c2ccco2)sc2n1CN(c1cccc(Br)c1)CN=2	-4	+	-83	106	51*	39
Cn1cc(C(=O)Nc2ccc(F)c(Cl)c2)cn1	16	i	0	96	4	0
COC(=O)c1sc(NC(=O)c2c(-c3ccccc3)noc2C)nc1C	18	i	-13	94	-8	66*
CC1(C(=O)NS(=O)(=O)C2CC2)CCCN(C(=O)COCc2ccccc2)C1 (stereo not given)	·	·	-1	98	·	·
Cc1nnc(NC(=O)CSc2ccc(-c3ccco3)nn2)s1	-39	i	37	96	105	-11
CC(OC(=O)c1ccc2c(=O)n3c(nc2c1)CCC3)C(=O)Nc1ccc(C(N)=O)cc1 (stereo not given)	·	·	-3	91	·	·
Cc1cc(C(=O)Nc2ccccc2Cc2ccccc2)no1	10	i	-6	95	-7	66*
Cc1cc(C(F)(F)F)nc(SCC(=O)NC2=NC(=O)C(C)S2)n1 (stereo not given)	29	i	44*	93	-2	52
Nc1ncnc2c1ncn2[C@@H]1O[C@H](C(=O)N[C@H]2c3ccccc3C[C@H]2OC=O)[C@@H](O)[C@H]1O	·	·	-2	104	·	·
COC(=O)c1cc(=O)nc2sc(-c3ccc(F)cc3)nn12	-8	i	33	100	-11	95*
O=c1[nH]c2cc3c(cc2cc1CN(CCc1ccccc1)Cc1nnnn1CC1CCCO1)OCO3 (stereo not given)	·	+	10	98	?	35
Cc1cccc(/C=N/NC(=O)C(C)Nc2cccc3ccccc23)n1 (stereo not given)	4	i	105	108	22	80*
O=C(O)CCc1ccc(-c2cccs2)o1	31	+	31	97	70*	-4
SMILES	AI-2 QS modul	PABP FP inh	PABP1 MLLE inh	ABCB6 inh 2	eIF4H FP inh	PHOSPHO1 inh
COC(=O)c1ccc(C(=O)OC)c(NC(=O)CSc2cccc[n+]2[O-])c1	10	i	35	100	-10	87*
O=c1[nH]c2cc3c(cc2cc1CN(Cc1nnnn1CC1CCCO1)C1CCCC1)OCO3 (stereo not given)	45	+	64*	91	76	8
O=C(O)c1cc(-c2ccc(/C=C3\NC(=O)N(c4ccccc4)C3=O)o2)ccc1Cl	31	i	-3	100	41	67*
N#Cc1ccc2c(=O)n(-c3ccccc3)sc2c1	·	·	39*	97	·	·
O=C1/C(=C/c2ccc(Br)cc2)Oc2cc(O)ccc21	15	+	-46	100	61	20
CCCNc1c(F)c(F)c2c(C)c3ccccc3nc2c1F	19	+	121	287	101*	10
CCN1C(=O)/C(=C\c2ccc(-c3cccc(C(=O)OC)c3)o2)SC1=Nc1ccc(C(=O)O)cc1	26	i	·	·	26	29
CCCn1c(C)cc(C(=O)COc2ccc(C)nc2[N+](=O)[O-])c1C	19	+	-2	95	69*	1
N#C/C(=C/c1cccn1-c1cccc(C(=O)O)c1)c1ccc(Cl)cc1	31	+	10	975	80	16
COc1ccc2nc(NC(=O)C3COc4ccccc4O3)sc2c1 (stereo not given)	-3	i	2	96	9	-7
C=CCNc1nnc(SC2CC(=O)N(c3ccc(OCCC)cc3)C2=O)s1 (stereo not given)	-52	i	32	80	-2	100*
Cc1ccc(Sc2nnc(-c3ccccc3)cc2C#N)cc1	0	i	4	100	-3	19
CCCOc1ccc(F)cc1-c1cc(C(=O)NCc2cccc(Cl)c2)[nH]n1	·	·	-6	90	·	·
OC(c1ccc(Cl)c(F)c1)c1ncc(-c2cccc3ccccc23)[nH]1 (stereo not given)	·	·	-1	96	·	·
C=CCn1c(NC(=O)c2ccco2)c(S(=O)(=O)c2ccccc2)c2nc3ccccc3nc21	·	+	·	·	62*	-22
COc1ccc2c(C)cc(=S)[nH]c2c1	15	i	17	101	8	-85
CCN(CC)c1ccc(N/C(N)=N/c2nc(C(F)(F)F)cc(=O)[nH]2)cc1	3	+	-5	105	+	-5
O=C(N/N=C/c1ccc([N+](=O)[O-])o1)C(O)c1ccccc1 (stereo not given)	-89*	i	15	97	36	37
CCOC(=O)CSC1=C(C#N)C(c2ccccc2OCC)C(C#N)C(=O)N1 (stereo not given)	16	i	-21	101	5	29
CCc1nnc(NC(=O)CSc2nnc(COc3ccccc3C)o2)s1	19	i	-36	98	-4	97*
CCOC(=O)[C@]12CCCC=C1N(Cc1ccc3c(c1)OCO3)C(=O)[C@H](CC(=O)NCCCN1CCCC1=O)C2	·	·	·	92	·	·
Nc1cc2c(cc1[N+](=O)[O-])OCO2	18	+	2	101	84	50

High-throughput results: PubChem, several laboratories
